Reference: PubChem BioAssay (Tox21)
Unmarked numbers belong to inactive results. Inconclusive results are not listed. Entries that show only a call come without a potency. The source made the active and inactive calls. Unless noted, the call rests on the fitted dose curve; in most records, active means well fitted curve in the direction sought with a large enough effect in the repeat runs; inconclusive means weak or mixed curves; inactive means no such curve, though single readings can be large; an effect the other way counts as inactive or inconclusive.

Legend:
[1] = qHTS assay to identify small molecule antagonists of the estrogen related receptor (ERR) signaling pathway from Tox21 library - cell viability counter screen (AID 1224834); further: nearly all actives have a fitted effect of over 30% in size
Summary of the method: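 After 17.5 h of compound exposure at 37 C, ERR cells are incubated with CellTiter-Fluor for 30 min and fluorescence intensity serves as the viability measure.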

[2] = molecular target: Luciferin 4-monooxygenase (Photinus pyralis) (UniProt P08659); test: qHTS assay to identify small molecule inhibitors of firefly luciferase (AID 1224835); further: nearly all actives have a fitted effect of over 25% in size; further: potency means the concentration at half of the fitted maximal effect
Luciferin 4-monooxygenase (Photinus pyralis), sequence (P08659 whole entry, looked up): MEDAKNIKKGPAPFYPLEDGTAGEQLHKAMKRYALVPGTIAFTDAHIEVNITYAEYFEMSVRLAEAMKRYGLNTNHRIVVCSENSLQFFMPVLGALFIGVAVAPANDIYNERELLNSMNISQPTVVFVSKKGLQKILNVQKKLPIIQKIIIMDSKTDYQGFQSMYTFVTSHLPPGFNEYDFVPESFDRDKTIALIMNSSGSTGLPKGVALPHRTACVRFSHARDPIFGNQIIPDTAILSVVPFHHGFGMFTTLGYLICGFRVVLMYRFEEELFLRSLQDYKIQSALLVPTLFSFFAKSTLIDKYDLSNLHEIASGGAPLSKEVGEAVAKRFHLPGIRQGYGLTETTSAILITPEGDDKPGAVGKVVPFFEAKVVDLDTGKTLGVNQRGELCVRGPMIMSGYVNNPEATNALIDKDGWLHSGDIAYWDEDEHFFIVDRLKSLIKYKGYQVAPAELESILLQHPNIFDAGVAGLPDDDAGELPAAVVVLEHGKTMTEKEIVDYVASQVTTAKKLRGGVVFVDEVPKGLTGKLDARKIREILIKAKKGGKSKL
Summary of the method: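 Biochemical qHTS: compounds run as interplate titrations against purified firefly enzyme, with D-luciferin and ATP each at its KM concentration. Light output recorded by CCD imaging.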

[3] = qHTS assay to identify small molecule agonists of the constitutive androstane receptor (CAR) signaling pathway - cell viability counter screen (AID 1224836); further: nearly all actives have a fitted effect of over 45% in size
Summary of the method: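 HepG2 cells stably carrying hCAR and a CYP2B6-2.2kb reporter were plated 4 h, then given compounds at 15 concentrations plus PK11195 (final 0.75 uM). After 23 h at 37 C, viability was read by CellTiter-Fluor fluorescence.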

[4] = qHTS assay to identify small molecule antagonists of the constitutive androstane receptor (CAR) signaling pathway - cell viability counter screen (AID 1224837); further: nearly all actives have a fitted effect of over 45% in size
Summary of the method: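 Counter screen run in HepG2-CYP2B6-hCAR cells: 4 hr settle, compound titration (15 concentrations) with 50 nM CITCO, 23 hr at 37 C/5% CO2, CellTiter-Fluor fluorescence.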

[5] = molecular target: Nuclear receptor subfamily 1 group I member 3 (Homo sapiens) (UniProt Q14994); test: qHTS assay to identify small molecule antagonists of the constitutive androstane receptor (CAR) signaling pathway (AID 1224838); further: nearly all actives have a fitted effect of over 40% in size
Nuclear receptor subfamily 1 group I member 3 (Homo sapiens), sequence (Q14994 whole entry, looked up): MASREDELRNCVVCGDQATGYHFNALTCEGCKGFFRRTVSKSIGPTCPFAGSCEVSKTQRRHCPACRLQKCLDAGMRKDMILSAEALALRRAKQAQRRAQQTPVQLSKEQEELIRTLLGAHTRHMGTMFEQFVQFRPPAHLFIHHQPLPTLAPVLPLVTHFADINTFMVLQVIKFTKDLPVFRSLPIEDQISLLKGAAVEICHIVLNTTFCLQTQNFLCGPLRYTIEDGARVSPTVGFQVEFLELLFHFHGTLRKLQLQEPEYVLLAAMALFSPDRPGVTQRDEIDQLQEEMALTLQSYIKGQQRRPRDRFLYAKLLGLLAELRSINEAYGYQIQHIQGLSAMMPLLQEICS
Summary of the method: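 Cell line: HepG2 double-stable for hCAR and CYP2B6-2.2kb reporter. Agonist: CITCO, 50 nM final. Compounds: 15 concentrations, 24 h, 37 C. Detection: ONE-Glo luminescence.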

[6] = molecular target: Nuclear receptor subfamily 1 group I member 3 (Homo sapiens) (UniProt Q14994); test: qHTS assay to identify small molecule agonists of the constitutive androstane receptor (CAR) signaling pathway (AID 1224839); further: nearly all actives have a fitted effect of over 15% in size; further: potency means the concentration at half of the fitted maximal effect;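 on activation: HepG2 cells stably carrying human CAR and a CYP2B6 luciferase reporter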
Summary of the method: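 HepG2 cells stably expressing hCAR and a CYP2B6-2.2kb luciferase reporter were treated with compounds at 15 concentrations plus 0.75 uM PK11195 (final) for 24 h at 37 C; luminescence was read after ONE-Glo addition.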

[7] = qHTS assay to identify small molecule antagonists of the estrogen related receptor signaling pathway with the pleiotropic PPARgamma coactivator (PGC) from Tox21 10K library - cell viability counter screen (AID 1224840; active means well fitted cell-killing curve with a large enough effect in the repeat runs, not every such curve was filed as active; further: nearly all actives have a fitted effect of over 40% in size)
Summary of the method: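 Following seeding of 2,000 PGC/ERR cells/well and 6 hours' incubation, test compounds were delivered in DMSO. The plates then sat 17.5 hours at 37 C before a fluorogenic live-cell protease reagent (CellTiter-Fluor) was read after 30 min.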

[8] = molecular target: Thyrotropin receptor (Homo sapiens) (UniProt P16473); test: qHTS assay to identify small molecule agonists of the thyroid stimulating hormone receptor (TSHR) signaling pathway (AID 1224843; calls by dose curve; further: nearly all actives have a fitted effect of over 45% in size)
Thyrotropin receptor (Homo sapiens), sequence (P16473 whole entry, looked up): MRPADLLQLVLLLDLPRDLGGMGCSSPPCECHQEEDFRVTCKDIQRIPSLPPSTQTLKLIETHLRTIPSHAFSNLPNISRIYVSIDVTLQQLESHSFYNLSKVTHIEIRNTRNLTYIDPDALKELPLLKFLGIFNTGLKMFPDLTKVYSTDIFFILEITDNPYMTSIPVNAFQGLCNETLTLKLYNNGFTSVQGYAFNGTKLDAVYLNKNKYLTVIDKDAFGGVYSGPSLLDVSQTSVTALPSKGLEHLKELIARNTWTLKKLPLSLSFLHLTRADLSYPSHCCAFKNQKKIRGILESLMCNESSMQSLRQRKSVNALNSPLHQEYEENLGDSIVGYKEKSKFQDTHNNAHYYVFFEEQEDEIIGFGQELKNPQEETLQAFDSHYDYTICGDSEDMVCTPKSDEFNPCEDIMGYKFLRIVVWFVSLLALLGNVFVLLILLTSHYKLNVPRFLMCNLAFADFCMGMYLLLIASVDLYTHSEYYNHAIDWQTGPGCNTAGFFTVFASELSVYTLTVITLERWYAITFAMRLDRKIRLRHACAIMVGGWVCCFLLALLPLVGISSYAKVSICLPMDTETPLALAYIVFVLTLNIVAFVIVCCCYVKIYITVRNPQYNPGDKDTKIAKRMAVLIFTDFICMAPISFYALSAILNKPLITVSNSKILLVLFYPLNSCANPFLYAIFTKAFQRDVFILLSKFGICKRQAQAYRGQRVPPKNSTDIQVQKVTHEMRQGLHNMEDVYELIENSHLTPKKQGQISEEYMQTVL
Summary of the method: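 TSHR-HEK293 cells in agonist mode, 30 min room-temperature step, then cAMP measured by competitive HTRF (cAMP-d2 with anti-cAMP cryptate) after 1 h at room temperature. Tested at 15 concentrations in triplicate.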

[9] = qHTS assay to identify small molecule agonists of the hypoxia (HIF-1) signaling pathway - cell viability counter screen (AID 1224844; calls by dose curve; further: nearly all actives have a fitted effect of over 50% in size)
Summary of the method: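 Cells (HRE-bla ME-180, 2,000 per well) sat 5 hrs at 37C, got compound for 17 hrs, were read for CCF4-AM FRET, and were finally lysed with CellTiter-Glo for a 30 min room-temperature luminescence read.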

[10] = qHTS assay to identify small molecule agonists of H2AX (AID 1224845; active means well fitted activation curve with a large enough effect in the signal ratio in the repeat runs, not every such curve was filed as active; the % refers to the signal ratio)
Summary of the method: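 Wild-type CHO-K1 cells, plated overnight, exposed 3hr at 37C to 15 concentrations (0.76% DMSO final). Lysed, then HTRF anti-pH2AX (S139) cryptate and anti-H2AX-d2 antibodies, 24 hr room temperature; 665/620 nm emission read.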

[11] = qHTS assay to identify small molecule agonists of the hypoxia (HIF-1) signaling pathway (AID 1224846; active means well fitted activation curve with a large enough effect in the signal ratio in the repeat runs, not every such curve was filed as active; the % refers to the signal ratio)
Summary of the method: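 A low-serum medium (0.5% dialyzed FBS) holding 2,000 HRE-bla ME-180 cells per well is preincubated for 5 hrs, dosed with compounds by pintool, and kept a further 17 hrs at 37C, 5% CO2 before CCF4-AM FRET detection of beta-lactamase.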

[12] = qHTS assay to identify small molecule agonists of H2AX - cell viability counter screen (AID 1224847; calls by dose curve; further: top concentration of the series differs between compounds; nearly all actives have a fitted effect of over 30% in size)
Summary of the method: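 Wild-type CHO-K1 cells (10% FBS medium) were plated overnight at 37C, exposed to compounds at 15 concentrations for 3 hr at 37C (0.76% DMSO final), and viability was read as CellTiter-Glo luminescence after 30 min at room temperature.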

[13] = qHTS assay to identify small molecule antagonists of the estrogen related receptor (ERR) signaling pathway from Tox21 library (AID 1224848); further: nearly all actives have a fitted effect of over 50% in size
Summary of the method: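 ERR reporter cell line (from NTP) seeded 2,000 cells/well, rested 6 h at 37 C/5% CO2, then pin-dosed with compounds in DMSO. After 18 h at 37 C, ONE-Glo added; luminescence read after 30 min at room temperature.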

[14] = qHTS assay to identify small molecule agonists of the estrogen related receptor (ERR) signaling pathway from Tox21 library (AID 1224849; calls by dose curve; further: nearly all actives have a fitted effect of over 15% in size); conditions: ERR reporter cell line, ONE-Glo luciferase, 18 h; at 92.4 µM (top of the series) unless noted
Summary of the method: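 Screening used an NTP-provided ERR luciferase cell line. Compounds in DMSO were added 6 h after seeding and left 18 h at 37 C before a 30 min ONE-Glo step and luminescence reading.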

[15] = qHTS RealTime-Glo MT Cell Viability Assay in HepG2 cells - 24 hour (AID 1224867); further: nearly all actives have a fitted effect of over 50% in size
Summary of the method: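 Cell number in HepG2 cultures estimated from NanoLuc luminescence generated by metabolic reduction of a prosubstrate by living cells. The homogeneous, nonlytic format allowed repeated reads at 0, 8, 16, 24, 32 and 40 h of compound exposure.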

[16] = qHTS RealTime-Glo MT Cell Viability Assay in HEK293 cells - 32 hour (AID 1224868); further: top concentration of the series differs between compounds; nearly all actives have a fitted effect of over 50% in size
Summary of the method: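 Homogeneous bioluminescent viability format in HEK293 cells (600 cells/well). Following 5 h at 37 C/5% CO2, 23 nL compound was pintooled; the signal was measured repeatedly during 40 h incubation.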

[17] = A CellTox Green Cytotoxicity Assay to monitor cytotoxicity in HEK293 cells - 0 hour (AID 1224869); further: nearly all actives have a fitted effect of over 50% in size
Summary of the method: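 Fluorescence intensity, read at 0, 8, 16, 24, 32 and 40 h of compound treatment, reflected dye binding to DNA of dead HEK293 cells; compounds (23 nL, DMSO) were added 5 h after plating cells with reagent.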

[18] = qHTS RealTime-Glo MT Cell Viability Assay in HepG2 cells - 40 hour (AID 1224870); further: nearly all actives have a fitted effect of over 50% in size
Summary of the method: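 HepG2 cells (600/well) mixed with RealTime-Glo MT reagent, settled 5 h at 37 C/5% CO2 before compound addition. Nonlytic NanoLuc luminescence from viable-cell prosubstrate reduction read repeatedly during 40 h treatment at 37 C.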

[19] = qHTS assay to identify small molecule antagonists of the estrogen related receptor signaling pathway with the pleiotropic PPARgamma coactivator (PGC) from Tox21 10K library (AID 1224841; call rule not given here)
Summary of the method: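 qHTS antagonist format: PGC/ERR cells, 2k/well, compound in DMSO by pin transfer after 6 h attachment, 18 h treatment at 37 C, One-Glo luminescence read at 30 min.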

[20] = qHTS assay to identify small molecule agonists of the estrogen related receptor signaling pathway with the pleiotropic PPARgamma coactivator (PGC) from Tox21 10K library (AID 1224842); further: nearly all actives have a fitted effect of over 15% in size
Summary of the method: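 PGC/ERR reporter cell line, 2,000 cells per well, incubated 6 h at 37 C before 23 nL compound in DMSO was added. After 18 h at 37 C, One-Glo luminescence read following 30 min at room temperature.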

Row | SMILES | Potency [1] | Potency [2] | Potency [3] | Potency [4] | Potency [5] | Potency [6] | Potency [7] | Potency [8] | Potency [9] | Potency [10] | outcome [11] | Potency [12] | Potency [13] | activity change, positive = activation [14] | Potency [15] | Potency [16] | Potency [17] | Potency [18] | Potency [19] | Potency [20]
1 | C=CC[N+]1([C@H]2C[C@H]3[C@@H]4CC[C@H]5C[C@H](OC(C)=O)[C@@H](N6CCCCC6)C[C@]5(C)[C@H]4CC[C@]3(C)[C@H]2OC(=O)CC)CCCCC1 | inactive | inactive | inactive | inactive | inactive | inactive | inactive | inactive | inactive | inactive | inactive | inactive | inactive | -0.214% [at 42.5 µM] | inactive | inactive | inactive | inactive |  | 
2 | CC(C)CC=O | inactive | inactive | inactive | inactive | inactive | inactive | inactive | inactive | inactive | inactive | inactive | inactive |  |  | inactive |  | inactive | inactive |  | 
3 | Cc1occc1S | inactive | inactive | inactive | inactive | inactive | inactive | inactive | inactive | inactive | inactive | inactive | inactive | inactive | 9.5% | inactive | inactive | inactive | inactive | inactive | inactive
4 | CC(C)(C)c1cc(CCC(=O)OCC(COC(=O)CCc2cc(C(C)(C)C)c(O)c(C(C)(C)C)c2)(COC(=O)CCc2cc(C(C)(C)C)c(O)c(C(C)(C)C)c2)COC(=O)CCc2cc(C(C)(C)C)c(O)c(C(C)(C)C)c2)cc(C(C)(C)C)c1O | inactive | inactive | inactive | inactive | inactive | inactive | inactive | inactive | inactive | inactive | inactive | inactive |  |  | inactive | inactive | inactive | inactive |  | 
5 | CCOC(=O)CC(C)C | inactive | inactive | inactive | inactive | inactive | inactive | inactive | inactive | inactive | inactive | inactive |  |  |  | inactive | inactive | inactive | inactive |  | 
6 | Cc1cc(NC(=O)C(=O)O)cc(C)c1Oc1ccc(O)c2c1CCC2 | inactive | 35.6 µM (active) | inactive | inactive | inactive | inactive | inactive |  |  |  | inactive | inactive | inactive | 1.77% | inactive | inactive | inactive | inactive | inactive | inactive
7 | N=C(N=C(N)N)N1CCOCC1 | inactive | inactive | inactive | inactive | inactive | inactive | inactive | inactive |  |  |  | inactive | inactive | 10.8% [at 42.5 µM] | inactive | inactive | inactive | inactive | inactive | inactive
8 | O=C(O)C(c1ccc(Cl)cc1)c1ccc(Cl)cc1 | inactive | inactive | inactive | inactive | inactive | inactive | inactive | inactive | inactive |  | inactive | inactive | inactive | -7.31% | inactive | inactive | inactive | inactive | inactive | 
9 | CCCC[C@H]1CN(CC2CCOCC2)C(=O)OC12CCN(C1(C)CCN(C(=O)c3c(C)ncnc3C)CC1)CC2 | inactive | inactive | inactive | inactive | inactive | inactive | inactive | inactive | inactive | inactive | inactive | inactive | inactive | -0.219% | inactive | inactive | inactive | inactive | inactive | inactive
10 | CCN(CC)CCc1nc(-c2ccccc2)no1 | inactive | inactive | inactive | inactive | inactive | 9.44 µM (active) | inactive | inactive | inactive | inactive | inactive | inactive | inactive | 0.733% [at 42.5 µM] | inactive | inactive | inactive | inactive |  | inactive
11 | Oc1ccc(O)c2c(O)cccc12 | inactive | inactive | inactive | inactive | inactive | inactive | inactive | inactive | inactive | inactive |  |  | inactive | 1.72% | inactive | inactive | inactive | inactive | inactive | 
12 | Cc1ccc(C(=O)C(C)CN2CCCCC2)cc1 (centres undefined) | inactive | inactive | inactive | inactive | inactive | inactive | inactive | inactive |  |  | inactive | inactive | inactive | 4.97% [at 42.5 µM] | inactive | inactive | inactive | inactive | inactive | 
13 | CCCCOC(=O)c1ccccc1C(=O)OCC(CC)CCCC (centres undefined) | inactive | inactive | inactive | inactive | inactive | inactive | inactive | inactive | inactive | inactive | inactive | inactive |  |  | inactive | inactive | inactive | inactive |  | 
14 | NCCCN(CCO)CCO | inactive | inactive | inactive | inactive | inactive | inactive | inactive | inactive | inactive | inactive | inactive | inactive |  |  | inactive | inactive | inactive | inactive |  | 
15 | CCCCCCCCCCCCC(=O)O | inactive | 63.5 µM (active) | inactive | inactive | inactive | inactive | inactive | inactive | inactive | inactive | inactive | inactive |  |  | inactive | inactive | inactive | inactive |  | 
16 | CC[C@H](C)[C@H](N)C(=O)O | inactive | inactive | inactive | inactive | inactive | inactive | inactive | inactive |  | inactive |  | inactive | inactive | 5.77% [at 42.5 µM] | inactive |  | inactive | inactive | inactive | inactive
